Data as given in the supplement of paper PMC8728848.
About 410 targets per protein were measured; listed, in parts, are those with the strongest signals and a random draw of the rest.

Tests used:
Assay in all cases: glycan array binding signal (z-score within array); higher = stronger binding
Conditions in all cases: glycan notation: IUPAC condensed, linker removed
[1] = biological target: Fuc(a1-2)Gal(b1-3)[Fuc(a1-4)]GlcNAc(b1-2)Man(a1-3)[Fuc(a1-2)Gal(b1-3)[Fuc(a1-4)]GlcNAc(b1-2)Man(a1-3)]Man(b1-4)GlcNAc(b1-4)GlcNAc
Procedure, shortened: (§1)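 Arrays were curated from the Consortium for Functional Glycomics database, 3228 in total, and kept only where the protein sequence was available. Binding is expressed as a within-array Z-score. This score was averaged across arrays of the same protein sequence at different concentrations or buffers and across linkers, and negative values can be read as non-binding.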

[2] = biological target: Fuc(a1-2)Gal(b1-3)[Fuc(a1-4)]GlcNAc(b1-3)[Gal(b1-4)GlcNAc(b1-6)]Gal(b1-4)Glc
Procedure, shortened: as §1

[3] = biological target: Fuc(a1-2)[Gal(a1-3)]Gal(b1-3)GlcNAc
Procedure, shortened: as §1

[4] = biological target: Fuc(a1-2)[Gal(a1-3)]Gal(b1-3)GlcNAc(b1-6)GalNAc
Procedure, shortened: as §1

[5] = biological target: Fuc(a1-2)[Gal(a1-3)]Gal(b1-4)GlcNAc(b1-6)GalNAc
Procedure, shortened: as §1

[6] = biological target: Fuc(a1-3)[Gal(b1-4)]GlcNAc(b1-3)Gal(b1-4)[Fuc(a1-3)]GlcNAc
Procedure, shortened: as §1

Gal(a1-3)Gal(b1-3)GlcNAc = biological target: Gal(a1-3)Gal(b1-3)GlcNAc
Procedure, shortened: as §1

[7] = biological target: Gal(a1-3)[Gal(a1-4)]Gal(b1-4)GlcNAc
Procedure, shortened: as §1

Gal(b1-2)Gal = biological target: Gal(b1-2)Gal
Procedure, shortened: as §1

Gal(b1-3)GalNAc = biological target: Gal(b1-3)GalNAc
Procedure, shortened: as §1

[8] = biological target: Gal(b1-3)GalNAc(a1-3)[Fuc(a1-2)]Gal(b1-4)GlcNAc
Procedure, shortened: as §1

[9] = biological target: Gal(b1-3)GlcNAc(b1-2)Man(a1-3)[Gal(b1-3)GlcNAc(b1-2)Man(a1-6)]Man(b1-4)GlcNAc(b1-4)[Fuc(a1-6)]GlcNAc
Procedure, shortened: as §1

[10] = biological target: Gal(b1-3)[Fuc(a1-4)]GlcNAc(b1-2)Man
Procedure, shortened: as §1

[11] = biological target: Gal(b1-4)GlcNAc(b1-2)[Gal(b1-4)GlcNAc(b1-6)]Man(a1-6)[GlcNAc(b1-4)][Gal(b1-4)GlcNAc(b1-2)[Gal(b1-4)GlcNAc(b1-4)]Man(a1-3)]Man(b1-4)GlcNAc(b1-4)[Fuc(a1-6)]GlcNAc
Procedure, shortened: as §1

[12] = biological target: Gal(b1-4)GlcNAc(b1-3)Gal(b1-4)GlcNAc(b1-2)Man(a1-3)[Gal(b1-4)GlcNAc(b1-3)Gal(b1-4)GlcNAc(b1-2)Man(a1-6)]Man(b1-4)GlcNAc(b1-4)GlcNAc
Procedure, shortened: as §1

[13] = biological target: Gal(b1-4)GlcNAc(b1-3)Gal(b1-4)GlcNAc(b1-3)[Gal(b1-4)GlcNAc(b1-3)Gal(b1-4)GlcNAc(b1-6)]GalNAc
Procedure, shortened: as §1

[14] = biological target: Gal(b1-4)GlcNAc(b1-6)[Gal(b1-3)]GalNAc
Procedure, shortened: as §1

Gal3S(b1-4)Glc = biological target: Gal3S(b1-4)Glc
Procedure, shortened: as §1

Gal4S6S(b1-4)GlcNAc = biological target: Gal4S6S(b1-4)GlcNAc
Procedure, shortened: as §1

GalNAc(b1-3)Gal = biological target: GalNAc(b1-3)Gal
Procedure, shortened: as §1

GalNAc(b1-4)Gal(b1-4)Glc = biological target: GalNAc(b1-4)Gal(b1-4)Glc
Procedure, shortened: as §1

GlcA(b1-3)GlcNAc = biological target: GlcA(b1-3)GlcNAc
Procedure, shortened: as §1

[15] = biological target: GlcA3S(b1-3)Gal(b1-4)GlcNAc(b1-2)Man
Procedure, shortened: as §1

[16] = biological target: GlcNAc(a1-3)Gal(b1-4)GlcNAc
Procedure, shortened: as §1

[17] = biological target: GlcNAc(a1-4)Gal(b1-4)GlcNAc(b1-3)Gal(b1-4)[Fuc(a1-3)]GlcNAc(b1-3)Gal(b1-4)[Fuc(a1-3)]GlcNAc
Procedure, shortened: as §1

[18] = biological target: GlcNAc(b1-3)Gal(b1-4)GlcNAc(b1-6)[Gal(b1-3)]GalNAc
Procedure, shortened: as §1

[19] = biological target: Man(a1-2)Man(a1-3)[Man(a1-6)]Man(a1-6)[Man(a1-2)Man(a1-3)]Man(b1-4)GlcNAc(b1-4)GlcNAc
Procedure, shortened: as §1

[20] = biological target: Man(a1-2)Man(a1-6)[Man(a1-3)]Man(a1-6)[Man(a1-2)Man(a1-2)Man(a1-3)]Man(b1-4)GlcNAc(b1-4)GlcNAc
Procedure, shortened: as §1

[21] = biological target: Man(a1-3)[Man(a1-6)]Man(a1-6)[Man(a1-3)]Man
Procedure, shortened: as §1

[22] = biological target: Neu5Ac(a2-3)Gal(b1-4)GlcNAc(b1-2)Man
Procedure, shortened: as §1

[23] = biological target: Neu5Ac(a2-3)Gal(b1-4)GlcNAc(b1-2)Man(a1-3)[Neu5Ac(a2-3)Gal(b1-4)GlcNAc(b1-2)Man(a1-6)]Man(b1-4)GlcNAc(b1-4)GlcNAc
Procedure, shortened: as §1

[24] = biological target: Neu5Ac(a2-3)Gal(b1-4)GlcNAc(b1-3)Gal(b1-4)GlcNAc
Procedure, shortened: as §1

[25] = biological target: Neu5Ac(a2-3)Gal(b1-4)[Fuc(a1-3)]GlcNAc(b1-6)[Neu5Ac(a2-3)Gal(b1-3)]GalNAc
Procedure, shortened: as §1

[26] = biological target: Neu5Ac(a2-3)Gal6S(b1-4)GlcNAc
Procedure, shortened: as §1

[27] = biological target: Neu5Ac(a2-6)Gal(b1-4)GlcNAc(b1-2)Man(a1-3)[Neu5Ac(a2-6)Gal(b1-4)GlcNAc(b1-2)Man(a1-6)]Man(b1-4)GlcNAc(b1-4)[Fuc(a1-6)]GlcNAc
Procedure, shortened: as §1

[28] = biological target: Neu5Ac(a2-6)Gal(b1-4)GlcNAc(b1-2)[Neu5Ac(a2-6)Gal(b1-4)GlcNAc(b1-4)]Man(a1-3)[GlcNAc(b1-4)][Neu5Ac(a2-6)Gal(b1-4)GlcNAc(b1-2)[Neu5Ac(a2-6)Gal(b1-4)GlcNAc(b1-6)]Man(a1-6)]Man(b1-4)GlcNAc(b1-4)GlcNAc
Procedure, shortened: as §1

[29] = biological target: Neu5Ac(a2-8)Neu5Gc(a2-3)Gal(b1-4)GlcNAc
Procedure, shortened: as §1

B1: SSP1 (Sclerotinia sclerotiorum), XP_001584968 (protein)
chain: MGSSHHHHHHSSGLVPRGSHMSLLTTELACTSAPDQVLHLFFQDGQNILEARSPDGGNVWTTQDTIIAKDGDYNGSSMTCYYVDKDANFDNQPSIHLLYMNKDKQLTEKVKRMKGDNPIWEDAKVPDEVRKGPEQYSKLTSGSFNQGTGWNPNGSQWAYFSASKDGKMGIVEIRRTPKDPWHTETILEEKWGDELPGTALACVIGNGKIRVFLQHHDYSIILYENQNNTWHDRGTFIPKDKVQATTPLACTMTKDGSVHLFYVSKSNKIIHCTDGKKEEELINFFPGSKLGATSVENKITLFFRNLNPVNEVGTLENENGSWKHGTTVIPA
[1]
  glycan array binding signal (z-score): 0.937
[2]
  glycan array binding signal (z-score): -0.405
[3]
  glycan array binding signal (z-score): 0.084
[4]
  glycan array binding signal (z-score): 7.05
[5]
  glycan array binding signal (z-score): -0.15
[6]
  glycan array binding signal (z-score): -0.07
Gal(a1-3)Gal(b1-3)GlcNAc
  glycan array binding signal (z-score): 2.88
[7]
  glycan array binding signal (z-score): 2.85
Gal(b1-2)Gal
  glycan array binding signal (z-score): 0.5
Gal(b1-3)GalNAc
  glycan array binding signal (z-score): -0.111
[8]
  glycan array binding signal (z-score): 3.1
[9]
  glycan array binding signal (z-score): 5.12
[10]
  glycan array binding signal (z-score): -0.358
[11]
  glycan array binding signal (z-score): 0.197
[12]
  glycan array binding signal (z-score): 8.48
[13]
  glycan array binding signal (z-score): -0.003
[14]
  glycan array binding signal (z-score): -0.405
Gal3S(b1-4)Glc
  glycan array binding signal (z-score): 1.38
Gal4S6S(b1-4)GlcNAc
  glycan array binding signal (z-score): -0.291
GalNAc(b1-3)Gal
  glycan array binding signal (z-score): 2.2
GalNAc(b1-4)Gal(b1-4)Glc
  glycan array binding signal (z-score): -0.27
GlcA(b1-3)GlcNAc
  glycan array binding signal (z-score): 0.484
[15]
  glycan array binding signal (z-score): -0.535
[16]
  glycan array binding signal (z-score): -0.477
[17]
  glycan array binding signal (z-score): 2.28
[18]
  glycan array binding signal (z-score): -0.156
[19]
  glycan array binding signal (z-score): -0.017
[20]
  glycan array binding signal (z-score): -0.467
[21]
  glycan array binding signal (z-score): 2.15
[22]
  glycan array binding signal (z-score): 0.612
[23]
  glycan array binding signal (z-score): -0.45
[24]
  glycan array binding signal (z-score): 0.123
[25]
  glycan array binding signal (z-score): 1.79
[26]
  glycan array binding signal (z-score): -0.085
[27]
  glycan array binding signal (z-score): -0.364
[28]
  glycan array binding signal (z-score): 0.132
[29]
  glycan array binding signal (z-score): 9.08
